HP1b chromo inh – inhibitors of HP1-beta chromodomain binding to methylated histone tails | P83916 | AID 540317 | AlphaScreen HP1-beta / biotin-H3K9me3 peptide binding | actives 0.56% (n = 390,000) | Potency, µM (doses to about 114 µM), for inactives: at the top dose activity change, negative = inhibition, most hits filed as inhibitors; also: nearly all actives have a fitted effect of over 70% in size
Target sequence (P83916 whole entry, looked up): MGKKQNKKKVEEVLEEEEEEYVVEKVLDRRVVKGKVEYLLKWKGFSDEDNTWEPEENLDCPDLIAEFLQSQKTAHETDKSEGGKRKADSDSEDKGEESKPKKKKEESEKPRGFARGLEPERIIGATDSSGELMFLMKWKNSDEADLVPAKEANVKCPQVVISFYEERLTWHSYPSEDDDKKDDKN
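Compound inhibition of the preformed complex between 50 nM HP1-beta and 50 nM biotinylated H3K9me3 peptide was read by AlphaScreen. Buffer was PBS pH 7.4 with 0.01% Tween-20. Incubations ran 30 min at room temperature, with 10 ug/mL donor/acceptor beads.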
JMJD2A Tudor inh – inhibitors of human JMJD2A Tudor domain. AlphaScreen JMJD2A-Tudor / H3K4me3 peptide binding. Potency, µM (titrated, usually from 114 µM), for the others: at the highest dose activity change, negative = inhibition, hits mostly inhibitors. actives 4.4% (n = 390,000). AID 504339; also: % is scaled to controls: 0 for no effect and ±100 for the full control effect; nearly all actives have a fitted effect of over 50% in size
GLS inh – blocks human kidney-isoform glutaminase activity; O94925; actives 0.21% (n = 410,000); AID 624170; Potency, µM (top dose mostly 45.5 µM), inactives show top-dose activity change, negative = inhibition, most hits filed as inhibitors; GLS enzymatic activity, qHTS titration; also: % is scaled to controls: 0 for no effect and ±100 for the full control effect
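Compounds were pin-transferred onto hKGA, after which L-glutamine (1 mM solution) and a detection mix of glutamate oxidase, HRP and Amplex Red were added. Initial and 30 min RT fluorescence reads were collected.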
G9a block – G9a (human) methyltransferase inhibition; Q96KQ7; G9a H3K9 monomethylation, AlphaScreen, 2 h; Potency, µM (series often up to 102 µM), for inactives: at the highest dose activity, negative = inhibition, hits mostly inhibitors; actives 8.8% (n = 350,000); also: % is scaled to controls: 0 for no effect and ±100 for the full control effect; nearly all actives have a fitted effect of over 75% in size
Target sequence (Q96KQ7 913-1193 limits assumed): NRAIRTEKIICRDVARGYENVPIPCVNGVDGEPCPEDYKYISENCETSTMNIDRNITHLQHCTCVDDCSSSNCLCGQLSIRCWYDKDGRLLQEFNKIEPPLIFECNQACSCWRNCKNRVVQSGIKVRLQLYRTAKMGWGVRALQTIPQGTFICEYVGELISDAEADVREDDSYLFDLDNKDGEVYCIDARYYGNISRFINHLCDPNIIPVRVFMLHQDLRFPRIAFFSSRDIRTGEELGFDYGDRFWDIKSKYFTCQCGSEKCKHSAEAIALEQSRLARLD
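G9a (20 nM) preincubated 15 min RT with compounds, then 500 nM biotinylated H3K9 peptide and 20 uM SAM added; 2 h RT reaction. Monomethyl-H3K9 product detected by AlphaScreen with anti-H3K9me1 antibody, streptavidin donor and anti-rabbit IgG acceptor beads.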
BAZ2B inh – BAZ2B (human) inhibition; Q9UIF8; Potency, µM (top dose mostly 114 µM), inactives show at the highest dose activity change, negative = inhibition, usual class: inhibitors; actives 4.4% (n = 360,000); AlphaScreen BAZ2B-H3K14Ac peptide displacement; also: % is scaled to controls: 0 for no effect and ±100 for the full control effect; nearly all actives have a fitted effect of over 60% in size
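AlphaScreen luminescence quantifies BAZ2B engagement of H3K14Ac peptide; the protein and biotinylated peptide are both at 50 nM final, buffer PBS pH 7.4 with 0.01% Tween-20, all steps at room temperature.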
The depositor's hits bear a star; ? = inconclusive; . = no result shown; [ ] = dose if it differs, or a comment. Sampled rows, rich in hits. Any-hit rate of the full collection: about 10%. Calls follow the shape of the dose curve; as a rule, active = well fitted curve in the direction sought with a large enough effect; inconclusive = small, poorly fitted or top-dose-only effect, or another doubt; inactive = no such curve, though single readings can be large; an effect the other way counts as inactive or inconclusive. Potency is read from the fitted curve at half-maximal effect.

SMILES | HP1b chromo inh | JMJD2A Tudor inh | GLS inh | G9a block | BAZ2B inh
Cc1ccccc1C(=O)Nc1ccc2c(C#N)c3nc4ccccc4nc3n2c1 | -9.9% | -32.4% | 0.8% | 5.01µM* | 50.1µM*
Cc1cccc2c1NC(=O)C2(O)N1CCCC(C)C1 (stereo unspecified) | 3.7% | -18.4% | 2.5% | -8.4% | -5.1%
CCOC(=O)CC1(CC(=O)OCC)NC(=O)c2c(C)sc(C(=O)OCC)c2N1 | 31.6% | 2.9% | 24.4% | 13.5%[12.7 µM] | -0.6%
CC1=NN(C(N)=S)C(=O)C1N=Nc1ccc(Br)cc1 (stereo unspecified) | 13.8% | -27.2% | 0.0% | . | -11.4%
CC(=O)C1=C(O)C(=O)N(Cc2ccccc2)C1c1cccs1 (stereo unspecified) | -5.3% | -21.2% | 14.1% | 44.7µM* | ?
C/C(=N\Nc1nc(C)c(C)s1)c1ccc([N+](=O)[O-])cc1 | ? | ? | -17.6% | 17.8µM* | 35.5µM*
COc1ccc2sc(N(CCCN(C)C)C(=O)c3ccc(S(=O)(=O)N4CCc5ccccc5C4)cc3)nc2c1 | -24.8% | 56.2µM* | 2.9% | 31.6µM* | -38.6%
Cc1ccccc1Cn1nnc2c1C(=O)c1ccccc1C2=O | -1.7% | -6.9% | -7.1% | . | .
COc1cccc(/C=C/C(=O)OCC(=O)c2c[nH]c3ccccc23)c1 | 33.0% | -8.4% | 4.5% | -47.1%[59 µM] | -17.1%
Cc1cc(-c2ccc(S(=O)(=O)Nc3ccc(C#N)cc3)s2)on1 | 54.6% | -3.1% | 10.1% | ? | -7.1%
Cc1ccc(-n2c(Cn3ncc4ccccc4c3=O)n[nH]c2=S)cc1 | 39.0% | 8.91µM* | 0.6% | 7.94µM* | ?
COc1ccc2c(c1[N+](=O)[O-])CCC/C2=N/OC(=O)c1ccccc1SC | 16.0% | -24.6% | 3.0% | 44.7µM* | ?
Cc1cccc2c1N(C(=O)CN1C(=O)c3ccccc3C1=O)C(C)(C)c1ssc(=S)c1-2 | ? | ? | 9.1% | -95.1%[59 µM] | ?
COc1ccc(NC(=O)N/C=C/c2ccco2)cc1 | -16.5% | ? | 4.8% | 10µM* | ?
Cc1c(NC(=S)NC(=O)c2cccc([N+](=O)[O-])c2)c(=O)n(-c2ccccc2)n1C | 6.7% | -4.8% | 23.6% | 44.7µM* | -26.9%
Cc1cc(N2CCN(C)CC2)nc2ccc(NC(=S)NCc3cccs3)cc12 | -7.0% | -33.1% | 7.1% | 39.8µM* | -32.8%
COc1ccc(N(C(=O)c2ccccc2OC)C2C=CS(=O)(=O)C2)c(OC)c1 (stereo unspecified) | 58.3% | -2.3% | -1.8% | 8.6%[12.7 µM] | -5.4%
Cc1ccc(C(=O)N(Cc2ccc(N(C)C)cc2)Cc2ccco2)cc1 | ? | 39.8µM* | 0.5% | 14.1µM* | 35.5µM*
O=C(Nc1cc([N+](=O)[O-])ccc1O)NC1CCS(=O)(=O)C1 (stereo unspecified) | 19.3% | -2.0% | 20.9% | 15.8µM* | 10.0%
Cn1cccc1CC(=O)N/N=C\c1ccccc1 | 7.0% | -19.2% | 7.6% | -42.8% | -31.2%
CC(=O)Nc1ccc(S(=O)(=O)N2CCN(c3cc(C)ccc3C)CC2)cc1 | 12.6% | -27.9% | -7.4% | -20.9% | -30.7%
COc1ccccc1-c1nnc(SCC(=O)O)n1C | 38.4% | -13.4% | -7.9% | ? | -21.9%
CN(C)Cc1c(O)ccc2c1O/C(=C\C=C\c1ccccc1)C2=O | -8.1% | 1.5%[11.4 µM] | -5.2% | ? | -22.8%
CCn1c(CN2CCN(c3ccc(OC)cc3)CC2)nc2cc(S(=O)(=O)N(C)C)ccc21 | 1.1% | ? | 10.3% | ? | -32.6%
OCC1(CO)COC(/C=C/c2ccccc2)=N1 | 18.0% | -8.1% | 6.3% | 10.6% | 4.6%
SMILES | HP1b chromo inh | JMJD2A Tudor inh | GLS inh | G9a block | BAZ2B inh
CCCN(CCC)C(=O)CC(c1ccc(F)cc1)c1ccco1 (stereo unspecified) | 38.8% | -32.8% | 6.8% | 44.7µM* | -31.6%
COc1cccc(/C=C/C(=O)c2ccc(NS(=O)(=O)c3ccc(C)cc3)cc2)c1 | -17.9% | ? | 4.8% | 2.51µM* | ?
CC(=O)c1ccc(NC(=O)CN2CCOCC2)cc1 | 40.2% | -7.8% | -0.8% | -10.3%[59 µM] | -35.6%
Cc1ccc(S(=O)(=O)N(C)C)cc1NC(=O)Nc1ccccc1 | 15.8% | -23.2% | -0.6% | -3.2% | -10.4%
COc1ccc(C2/C(=C(\O)c3ccc4c(c3)CC(C)O4)C(=O)C(=O)N2Cc2cccnc2)c(OC)c1 (stereo unspecified) | 12.6% | -20.5% | 2.9% | 70.8µM* | -13.5%
C=CCNC(=O)/C(C#N)=C/c1c(N2CC(C)OC(C)C2)nc2ccccn2c1=O (stereo unspecified) | 16.3% | 4.5% | -16.8% | 12.5%[59 µM] | 4.8%
CN(C)c1ccc(C(=O)c2ccc(O)cc2O)cc1 | -6.6% | -25.2%[57.1 µM] | 31.2% | -24.8%[59 µM] | ?
COCCN(C(=O)CSc1nnc(-c2ccc(C)c(C)c2)o1)c1c(N)n(CC(C)C)c(=O)[nH]c1=O | -2.8% | -11.1% | 0.4% | 79.4µM* | -3.0%
Cc1c(N2C(=O)c3ccc4c5c(ccc(c35)C2=O)CC4)c(=O)n(-c2ccccc2)n1C | ? | ? | ? | 50.1µM* | 56.2µM*
COc1ccc(N(C)S(=O)(=O)c2cccc(C(=O)OCC(=O)Nc3sc4c(c3C#N)CCCCC4)c2)cc1 | -2.8% | -20.0% | 2.0% | 20.5%[59 µM] | 2.9%
COC1=C(C(=O)O)N2C(=O)[C@@H](NC(=O)C(N)C3C=CCC=C3)[C@H]2SC1 (stereo partly specified) | . | . | 0.2% | . | .
CCCCc1nnc(NC(=O)Cn2cnc3ccccc3c2=O)s1 | 19.3% | 0.0% | 1.7% | -4.2% | -3.1%
CC(C)c1onc(C(=O)Nc2cccc(Cl)c2)c1[N+](=O)[O-] | 36.9% | -19.2% | -2.0% | ? | 6.3%
Cc1cnc(CNC(=O)C2CCC(=O)N(CCc3cccc(F)c3)C2)[nH]1 (stereo unspecified) | 16.0% | -18.6% | 3.7% | 10.4%[0.0925 µM] | -9.1%
CCn1c(SCC(=O)c2ccc(OC)cc2)nnc1C1CC1 | -2.8% | 100µM* | 0.8% | 15.2%[12.7 µM] | -0.2%
C=CCOc1c(Br)cc(CNc2ccc(NC(=O)C(C)C)cc2)cc1OCC | 23.9% | -19.9%[57.1 µM] | 1.9% | ? | -37.0%
CC(c1ccc(F)cc1)n1c(Cn2ncc3ccccc3c2=O)n[nH]c1=S (stereo unspecified) | 10.4% | 12.6µM* | 0.0% | 48.0% | 0.9%
COc1ccc(CNC(=O)C[C@H]2C[C@H](C(=O)N(C(C)C)C(C)C)[C@@]3(C)c4[nH]c5ccc(Cl)cc5c4CCN3C2=O)cc1OC | -9.5% | ? | 3.2% | . | .
c1ccc(-c2csc(=Nc3cccnc3)n2CC2CCCO2)cc1 (stereo unspecified) | -11.1% | ? | -0.1% | ? | ?
CSc1nnc(Nc2ccccc2C)s1 | 28.8% | -10.7% | 19.2% | 28.2µM* | 0.9%
COc1ccc(C(=O)/C=C/C(=O)N(CC(=O)NC2CCCCC2)Cc2cccs2)c(O)c1 | 14.3% | -13.4% | -13.1% | 15.8µM* | -24.6%
O=C(O)/C=C\C(=O)Nc1ccc(N2CCN(c3ccc(Cl)cc3)CC2)cc1 | -2.4% | -33.6% | 26.1% | 10µM* | ?
COc1ccc([C@H]2C[C@H](O)[C@@H](n3cc(COC(=O)c4ccccc4)nn3)CN2Cc2cccs2)cc1 | . | . | -1.1% | . | .
CCN(CC)CCn1c(SCC(=O)Nc2ccc(F)cc2)nc2c(sc3ccccc32)c1=O | . | . | . | 35.5µM* | -15.4%
N#Cc1nc(Cc2cccc3ccccc23)oc1NCc1ccc(F)cc1 | ? | ? | -3.4% | 25.1µM* | ?
CCCNS(=O)(=O)c1cc(CN2C(=O)c3cccnc3C2=O)ccc1OC | 8.4% | 89.1µM* | 2.1% | -8.0% | ?
CC1=C/C(=C(/c2cc(C)c(O)c(Br)c2)c2ccccc2S(=O)(=O)O)C=C(Br)C1=O | 31.6µM* | ? | 24.0% | 3.1%[2.33 µM] | 17.8µM*

Source: PubChem (National Center for Advancing Translational Sciences (NCATS))
